Experimental data as given in ChEMBL document CHEMBL4513146, “CO-ADD screening of Karazin Kharkiv National University (Ukraine) compounds”.
Potency and affinity values are given separately.

What follows are compounds tested on Escherichia coli. Details: Concentration 32 ug.mL-1;; ASSAY_TEST Inhibition of Bacterial Growth; detection method Absorption (OD600); MEDIA CAMHB; plate type 384well; NBS; CORNING #3640; time 18 hr.

SMILES | Inhibition [%]
Cc1nnc2c(=O)n(CC(=O)Nc3ccc(Br)cc3)c3ccccc3n12 | 5.5
COc1ccc(Cn2nc3ccc(-c4ccc(Cl)cc4)nn3c2=O)cc1F | 0.48
COc1ccccc1-n1ccn2c(SCC(=O)Nc3ccc(C)cc3C)nnc2c1=O | -4.75
CCc1cccc(NC(=O)Cn2c(=O)c3nnc(C(C)C)n3c3ccccc32)c1 | 8.67
O=C(CSc1nnc2c3cc(-c4ccccc4)nn3ccn12)Nc1cccc(Br)c1 | 2.01
Cc1cccc(NC(=O)Cn2nc3c(SCc4ccccc4)nccn3c2=O)c1C | -6.74
COc1ccc(CNC(=O)Cn2nc3c4cc(-c5ccc(Cl)cc5)nn4ccn3c2=O)cc1 | 4.2
COc1ccc(-c2cc3c4nn(CC(=O)Nc5cc(Cl)ccc5C)c(=O)n4ccn3n2)cc1 | 1.53
CCOc1ccc(-n2ccn3c(SCC(=O)Nc4cccc(Cl)c4)nnc3c2=O)cc1 | 2.43
CCOc1ccc(-n2ccn3c(SCC(=O)c4ccc(F)cc4)nnc3c2=O)cc1 | 2.02
O=C(CSc1nnc2c(=O)n(-c3ccc(Br)cc3)ccn12)c1ccc(F)cc1 | -3.19
Cc1ccc(-c2ccc3nn(Cc4cccc(Br)c4)c(=O)n3n2)cc1C | -2.14
COc1cccc(-n2ccn3c(SCc4c(F)cccc4Cl)nnc3c2=O)c1 | -9.46
Cc1c(Cl)cccc1NC(=O)Cn1nc2c(N3CCOCC3)nc3ccccc3n2c1=O | -0.44
CC(C)c1nnc2c(SCC(=O)Nc3ccc(Br)cc3F)nc3ccccc3n12 | -1.36
